# Results as given in PubChem BioAssay (NCATS).
# Records with an inconclusive call do not appear. Entries that show only a call come without a potency. Calls of active or inactive are those of the source. The call rests on the fitted dose curve; in most records, active means well fitted curve in the direction sought with a large enough effect; inconclusive means small, poorly fitted or top-dose-only effect, or another doubt; inactive means no such curve, though single readings can be large; an effect the other way counts as inactive or inconclusive.
# Assays:
# [1] = target: ATP-dependent 6-phosphofructokinase (Trypanosoma brucei brucei) (UniProt O15648); test: qHTS Validation Assay to Find Inhibitors of T. brucei phosphofructokinase (AID 485368); details: outcome: dose series up to 57.5 µM
# Summary of the method: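 PFK-generated ADP was measured after 45 min at room temperature using ADP-Glo. The reaction contained 0.5 mM F6P and 0.1 mM ATP.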
# [2] = Quantitative high throughput screen for delayed death inhibitors of the malarial parasite plastid, 96 hour incubation (AID 488745); further: nearly all actives have a fitted effect of over 70% in size; further: potency means the concentration at half of the fitted maximal effect
# Summary of the method: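 Two-generation (96 h) exposure of luciferase-reporter P. falciparum in erythrocytes, 2% hematocrit, 0.1% parasitemia final, 37 C, 5% CO2, RPMI 1640 with 0.5% Albumax. Growth inhibition scored by reduced luminescence.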
# [3] = Quantitative high throughput screen for delayed death inhibitors of the malarial parasite plastid, 48 hour incubation (AID 488752); further: nearly all actives have a fitted effect of over 65% in size; further: potency means the concentration at half of the fitted maximal effect
# Summary of the method: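 Cultures: infected erythrocytes at final 2% hematocrit and 0.1% parasitemia in Albumax-supplemented RPMI. Parasites express integrated firefly luciferase. Incubation with compound lasts 48 h before luminescent detection of remaining reporter activity.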
# [4] = target: Thioredoxin reductase 1, cytoplasmic (Rattus norvegicus) (UniProt O89049); test: qHTS Assay for Substrates of Mammalian Selenoprotein Thioredoxin Reductase 1 (TrxR1) (AID 488772);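 further: series mostly up to about 57 µM; a drop in NADPH fluorescence below the no-compound background marks a TrxR1 substrate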
# Summary of the method: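 In this dual-purpose format, potential substrates are identified from the first fluorescence read after selenite addition, not from the 8-minute delta. Rat enzyme is preincubated with NADPH and then with compound at ~22 deg C.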
# [5] = target: Thioredoxin reductase 1, cytoplasmic (Rattus norvegicus) (UniProt O89049); test: qHTS Assay for Inhibitors of Mammalian Selenoprotein Thioredoxin Reductase 1 (TrxR1) (AID 488773);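 further: drop in NADPH fluorescence over an 8 min run after selenite addition; series mostly up to about 57 µM; nearly all actives have a fitted effect of over 40% in size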
# Summary of the method: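 Inhibition is scored from the loss of NADPH fluorescence between first and last reads of an 8-min kinetic run. Selenite (400 uM) was the substrate, added after 15 min compound preincubation at room temperature.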
# [6] = target: Flap endonuclease 1 (Homo sapiens) (UniProt P39748); test: qHTS Validation Assay for the Inhibitors of Human Flap endonuclease 1 (FEN1) (AID 488816)
# Summary of the method: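 Enzyme reagent 10 nM; cpds pinned; 15 min RT preinc.; substrate 50 nM final; reads t=0 and 15 min; no-enzyme buffer wells as neg. control; normalized data, 4-parameter Hill fit.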
# [7] = target: Chromobox protein homolog 1 (Homo sapiens) (UniProt P83916); test: qHTS Validation Assay for Inhibitors of HP1-beta Chromodomain Interactions with Methylated Histone Tails (AID 488953); further: nearly all actives have a fitted effect of over 50% in size; further: potency means the concentration at half of the fitted maximal effect
# Summary of the method: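 Compounds pinned into a preassembled complex of HP1-beta and trimethyl-K9 histone H3(1-18) biotin peptide (50 nM each; PBS pH 7.4, 0.01% Tween-20). After 30 min, bead-based AlphaScreen detection followed.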
# [8] = target: Methanococcus maripaludis chaperonin (MmCpn) (UniProt Q6LX38); test: High-Throughput Screening for Modulators of Cytosolic Chaperonin Activity: MmCpn Primary Screen (AID 488978);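 further: 50 nM MmCpn enzyme hydrolysing 30 µM ATP at 37 °C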
# Summary of the method: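 ADP formation read by HTRF Transcreener, 665/590 nm emission after 320 nm excitation. Enzyme: archaeal chaperonin at 50 nM final; substrate ATP 30 uM final; 10 min, 37C, after 5 min compound preincubation at RT.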
# [9] = target: Transient receptor potential cation channel subfamily V member 1 (Homo sapiens) (UniProt Q8NER1); test: HTS Assay for Compounds that Act as Enhancers of the Vanilloid Receptor 1 (AID 488979)
# Summary of the method: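 TRPV1 cells loaded with Fluo-8 calcium dye; compound added and Ca2+ signal (ex 480/em 520 nm) followed 3 min, then capsaicin at EC20 added and read 2 more min to detect enhancement.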
# [10] = target: Thyrotropin receptor (Homo sapiens) (UniProt P16473); test: qHTS Assay for Antagonists of the Thyroid Stimulating Hormone Receptor (AID 488980); further: series mostly up to about 58 µM
# Summary of the method: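 TSHR-HEK293 cells; 70 uM RO 20-1724 PDE inhibitor; compound + EC80 TSH (4 nM final); anti-cAMP cryptate antibody/cAMP-d2 in lysis buffer, 30 min RT; HTRF 665/620 nm read.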
# Methanococcus maripaludis chaperonin (MmCpn), sequence (Q6LX38 1-543): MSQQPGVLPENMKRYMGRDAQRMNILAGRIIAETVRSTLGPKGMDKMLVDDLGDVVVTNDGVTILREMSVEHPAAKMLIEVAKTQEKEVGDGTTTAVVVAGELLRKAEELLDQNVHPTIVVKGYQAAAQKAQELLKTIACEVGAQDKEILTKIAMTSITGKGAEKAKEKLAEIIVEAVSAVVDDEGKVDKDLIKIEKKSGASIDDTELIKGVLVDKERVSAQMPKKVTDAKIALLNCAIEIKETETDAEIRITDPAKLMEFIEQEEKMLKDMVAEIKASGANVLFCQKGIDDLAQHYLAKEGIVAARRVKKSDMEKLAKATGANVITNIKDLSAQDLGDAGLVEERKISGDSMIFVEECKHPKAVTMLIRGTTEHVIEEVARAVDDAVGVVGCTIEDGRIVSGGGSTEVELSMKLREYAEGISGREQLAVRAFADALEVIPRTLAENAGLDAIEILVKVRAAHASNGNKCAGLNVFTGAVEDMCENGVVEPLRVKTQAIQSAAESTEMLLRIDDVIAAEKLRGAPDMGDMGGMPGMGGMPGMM
# Thioredoxin reductase 1, cytoplasmic (Rattus norvegicus), sequence (O89049 whole entry, looked up): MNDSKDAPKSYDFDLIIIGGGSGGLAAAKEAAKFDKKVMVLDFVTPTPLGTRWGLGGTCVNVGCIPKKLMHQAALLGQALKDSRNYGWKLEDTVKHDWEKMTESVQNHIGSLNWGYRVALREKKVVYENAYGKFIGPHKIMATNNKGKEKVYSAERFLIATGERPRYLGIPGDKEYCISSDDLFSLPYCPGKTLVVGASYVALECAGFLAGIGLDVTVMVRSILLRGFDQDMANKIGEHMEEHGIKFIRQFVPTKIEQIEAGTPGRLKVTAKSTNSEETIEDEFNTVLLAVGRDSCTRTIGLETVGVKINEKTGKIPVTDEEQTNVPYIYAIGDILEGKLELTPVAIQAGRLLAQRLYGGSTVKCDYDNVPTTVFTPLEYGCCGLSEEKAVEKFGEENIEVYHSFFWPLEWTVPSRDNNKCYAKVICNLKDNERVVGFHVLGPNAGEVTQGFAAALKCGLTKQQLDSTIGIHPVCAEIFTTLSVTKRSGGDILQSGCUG
# Chromobox protein homolog 1 (Homo sapiens), sequence (P83916 whole entry, looked up): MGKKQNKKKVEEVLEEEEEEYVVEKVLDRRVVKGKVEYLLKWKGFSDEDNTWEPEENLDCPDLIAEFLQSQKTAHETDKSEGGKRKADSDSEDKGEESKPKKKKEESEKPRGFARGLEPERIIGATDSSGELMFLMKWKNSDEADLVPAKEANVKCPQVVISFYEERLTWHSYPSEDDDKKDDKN
# Flap endonuclease 1 (Homo sapiens), sequence (P39748 whole entry, looked up): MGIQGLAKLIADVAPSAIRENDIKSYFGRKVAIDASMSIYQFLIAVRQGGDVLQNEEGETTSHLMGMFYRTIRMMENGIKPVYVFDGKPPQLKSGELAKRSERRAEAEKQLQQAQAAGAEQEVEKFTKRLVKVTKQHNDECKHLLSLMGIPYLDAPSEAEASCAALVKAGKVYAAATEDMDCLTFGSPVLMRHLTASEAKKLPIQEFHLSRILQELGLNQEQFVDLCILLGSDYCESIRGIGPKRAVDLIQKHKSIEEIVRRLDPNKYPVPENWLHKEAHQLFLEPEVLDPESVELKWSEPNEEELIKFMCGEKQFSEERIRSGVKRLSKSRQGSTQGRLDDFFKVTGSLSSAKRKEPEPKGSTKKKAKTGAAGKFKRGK
# ATP-dependent 6-phosphofructokinase (Trypanosoma brucei brucei), sequence (O15648 whole entry, looked up): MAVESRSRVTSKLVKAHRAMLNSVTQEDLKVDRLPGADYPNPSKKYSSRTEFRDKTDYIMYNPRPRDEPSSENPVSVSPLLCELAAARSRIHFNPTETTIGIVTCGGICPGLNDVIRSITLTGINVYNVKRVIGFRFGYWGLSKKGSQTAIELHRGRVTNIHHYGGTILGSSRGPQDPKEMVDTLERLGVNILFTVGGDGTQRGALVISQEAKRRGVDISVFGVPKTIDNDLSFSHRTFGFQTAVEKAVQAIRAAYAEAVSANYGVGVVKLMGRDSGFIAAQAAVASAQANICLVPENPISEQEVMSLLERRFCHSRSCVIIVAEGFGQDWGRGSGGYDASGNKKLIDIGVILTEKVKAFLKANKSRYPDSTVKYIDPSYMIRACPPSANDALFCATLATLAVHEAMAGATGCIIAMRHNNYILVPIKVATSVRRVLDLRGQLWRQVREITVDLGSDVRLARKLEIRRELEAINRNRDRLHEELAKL
# Transient receptor potential cation channel subfamily V member 1 (Homo sapiens), sequence (Q8NER1 whole entry, looked up): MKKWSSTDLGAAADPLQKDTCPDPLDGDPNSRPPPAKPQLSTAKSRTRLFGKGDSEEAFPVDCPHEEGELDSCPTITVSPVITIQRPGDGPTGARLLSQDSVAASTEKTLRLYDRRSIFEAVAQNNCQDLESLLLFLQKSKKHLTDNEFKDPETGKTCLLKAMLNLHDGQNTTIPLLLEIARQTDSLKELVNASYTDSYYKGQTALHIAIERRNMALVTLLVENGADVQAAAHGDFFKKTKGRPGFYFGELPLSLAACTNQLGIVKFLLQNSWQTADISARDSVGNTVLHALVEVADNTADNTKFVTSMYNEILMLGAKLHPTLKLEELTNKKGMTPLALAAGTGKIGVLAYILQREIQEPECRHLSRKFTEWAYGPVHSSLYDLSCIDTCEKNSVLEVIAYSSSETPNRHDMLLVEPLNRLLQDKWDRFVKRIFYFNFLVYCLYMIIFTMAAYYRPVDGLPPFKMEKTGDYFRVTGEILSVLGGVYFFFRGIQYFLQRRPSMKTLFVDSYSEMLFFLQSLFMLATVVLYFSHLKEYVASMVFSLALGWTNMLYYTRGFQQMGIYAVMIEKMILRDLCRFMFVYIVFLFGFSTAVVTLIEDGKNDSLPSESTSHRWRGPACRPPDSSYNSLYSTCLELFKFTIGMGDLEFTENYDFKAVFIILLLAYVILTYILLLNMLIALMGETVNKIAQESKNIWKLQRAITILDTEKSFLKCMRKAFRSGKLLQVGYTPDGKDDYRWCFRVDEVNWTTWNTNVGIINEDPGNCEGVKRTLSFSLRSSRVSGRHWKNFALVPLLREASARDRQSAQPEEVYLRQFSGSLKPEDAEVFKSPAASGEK
# Thyrotropin receptor (Homo sapiens), sequence (P16473 whole entry, looked up): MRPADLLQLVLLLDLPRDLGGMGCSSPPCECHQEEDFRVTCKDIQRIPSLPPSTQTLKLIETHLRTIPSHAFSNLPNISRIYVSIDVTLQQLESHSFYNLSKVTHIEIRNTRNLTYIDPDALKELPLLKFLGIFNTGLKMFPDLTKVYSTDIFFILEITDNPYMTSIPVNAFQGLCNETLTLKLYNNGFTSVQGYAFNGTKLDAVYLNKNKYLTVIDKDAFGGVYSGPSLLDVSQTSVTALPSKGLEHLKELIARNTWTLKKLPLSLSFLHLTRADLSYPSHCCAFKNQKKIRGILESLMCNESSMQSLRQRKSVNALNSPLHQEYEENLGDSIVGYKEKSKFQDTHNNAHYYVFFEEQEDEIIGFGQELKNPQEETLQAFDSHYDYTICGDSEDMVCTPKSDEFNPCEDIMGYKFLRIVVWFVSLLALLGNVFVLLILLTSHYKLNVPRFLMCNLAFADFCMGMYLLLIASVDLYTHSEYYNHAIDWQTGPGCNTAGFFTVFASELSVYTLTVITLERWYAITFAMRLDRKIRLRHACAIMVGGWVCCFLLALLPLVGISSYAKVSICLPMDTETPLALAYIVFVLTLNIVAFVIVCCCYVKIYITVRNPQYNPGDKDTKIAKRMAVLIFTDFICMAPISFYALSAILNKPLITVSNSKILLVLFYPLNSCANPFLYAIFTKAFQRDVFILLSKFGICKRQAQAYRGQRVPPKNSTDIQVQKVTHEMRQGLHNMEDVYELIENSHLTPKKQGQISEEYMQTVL
Structure (SMILES),outcome [1],Potency [2],Potency [3],outcome [4],outcome [5],outcome [6],Potency [7],outcome [8],outcome [9],outcome [10]
CC(C)N(CCC(C(N)=O)(c1ccccc1)c1ccccn1)C(C)C (configuration not stated),inactive,inactive,inactive,inactive,inactive,inactive,inactive,inactive,inactive,inactive
CC(NC(C)(C)C)C(=O)c1cccc(Cl)c1 (configuration not stated),–,inactive,inactive,inactive,inactive,inactive,inactive,inactive,inactive,–
O=C(O)CCCc1ccc(N(CCCl)CCCl)cc1,–,inactive,inactive,inactive,–,inactive,inactive,inactive,inactive,inactive
C[C@]12CCC(=O)C=C1CC[C@@H]1[C@@H]2CC[C@]2(C)C(=O)CC[C@@H]12,–,–,inactive,–,–,–,–,–,inactive,inactive
NCCc1ccc(O)cc1,inactive,inactive,inactive,inactive,inactive,inactive,inactive,inactive,inactive,inactive
COc1ccc2c(c1OC)C(=O)O[C@H]2[C@@H]1c2cc3c(cc2CCN1C)OCO3,inactive,–,inactive,inactive,inactive,inactive,inactive,inactive,–,inactive
CN(C)C(=O)Oc1ccc[n+](C)c1,–,–,–,–,–,–,0.0067 µM (active),–,–,–
CCC1(c2ccc(N)cc2)CCC(=O)NC1=O (configuration not stated),inactive,inactive,inactive,inactive,inactive,–,inactive,inactive,inactive,–
O=C(CCCN1CCC2(CC1)C(=O)NCN2c1ccccc1)c1ccc(F)cc1,inactive,–,–,inactive,inactive,inactive,–,inactive,–,inactive
O=c1[nH]oc2c1CCNC2,inactive,inactive,inactive,inactive,inactive,inactive,inactive,inactive,inactive,inactive
O=P1(N(CCCl)CCCl)NCCCO1 (configuration not stated),inactive,inactive,inactive,inactive,inactive,inactive,0.006 µM (active),inactive,inactive,inactive
Cc1ncsc1CCCl,inactive,–,–,inactive,inactive,inactive,inactive,inactive,–,–
CCCCC/C=C\C/C=C\C/C=C\C/C=C\CCCC(=O)NCC(=O)O,–,inactive,inactive,inactive,–,inactive,44.7 µM (active),inactive,inactive,–
CC(C)(C)NCC(O)c1ccccc1Cl (configuration not stated),–,inactive,inactive,inactive,inactive,inactive,inactive,inactive,inactive,inactive
CC(C)c1cccc(C(C)C)c1O,inactive,inactive,inactive,inactive,inactive,inactive,inactive,inactive,inactive,inactive
CC(=O)N1CCN(c2ccc(OC[C@H]3CO[C@](Cn4ccnc4)(c4ccc(Cl)cc4Cl)O3)cc2)CC1,–,11.7 µM (active),8.28 µM (active),–,–,inactive,39.8 µM (active),–,–,–
CN1C(=O)CCS(=O)(=O)C1c1ccc(Cl)cc1 (configuration not stated),inactive,inactive,inactive,inactive,inactive,inactive,inactive,inactive,inactive,inactive
C=C(C)[C@H]1CN[C@H](C(=O)O)[C@H]1CC(=O)O,–,inactive,inactive,inactive,inactive,inactive,inactive,inactive,inactive,inactive
